Hit rate of the full screen: of about 330,000 compounds, about 10,000 (3%) were called active.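 The calls were made as follows: active = inhibition of at least 50% at 8 µM in the primary screen; inactive = the rest.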 This excerpt belongs to a sample that is enriched for actives.
Each compound was assayed against Protein Mdm4 (Homo sapiens) + E3 ubiquitin-protein ligase Mdm2 (Homo sapiens) (UniProt O15151+Q00987) (assay: disruptors of Mdm2/MdmX RING complex – cell-based, luminescence, split luciferase, SaOS-2, uHTS, primary screen (AID 485346)). Conditions: SaOS-2 split-luciferase Mdm2/MdmX complementation, at 8 µM, hits give high values.
Chain of Protein Mdm4 (Homo sapiens) + E3 ubiquitin-protein ligase Mdm2 (Homo sapiens) (O15151 whole entry, looked up): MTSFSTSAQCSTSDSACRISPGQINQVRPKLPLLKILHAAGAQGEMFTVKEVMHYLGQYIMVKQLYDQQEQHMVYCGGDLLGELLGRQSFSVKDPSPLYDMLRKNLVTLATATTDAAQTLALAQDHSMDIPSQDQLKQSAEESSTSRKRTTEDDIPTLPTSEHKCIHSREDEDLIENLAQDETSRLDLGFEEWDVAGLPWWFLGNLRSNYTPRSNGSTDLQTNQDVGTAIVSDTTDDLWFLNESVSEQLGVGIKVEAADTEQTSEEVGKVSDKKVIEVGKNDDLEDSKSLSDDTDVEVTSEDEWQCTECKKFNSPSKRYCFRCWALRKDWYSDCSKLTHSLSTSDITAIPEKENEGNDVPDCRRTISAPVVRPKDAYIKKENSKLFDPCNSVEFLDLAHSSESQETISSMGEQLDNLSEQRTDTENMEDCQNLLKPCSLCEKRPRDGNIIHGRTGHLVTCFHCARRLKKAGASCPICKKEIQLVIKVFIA
Chain of Protein Mdm4 (Homo sapiens) + E3 ubiquitin-protein ligase Mdm2 (Homo sapiens) (Q00987 whole entry, looked up): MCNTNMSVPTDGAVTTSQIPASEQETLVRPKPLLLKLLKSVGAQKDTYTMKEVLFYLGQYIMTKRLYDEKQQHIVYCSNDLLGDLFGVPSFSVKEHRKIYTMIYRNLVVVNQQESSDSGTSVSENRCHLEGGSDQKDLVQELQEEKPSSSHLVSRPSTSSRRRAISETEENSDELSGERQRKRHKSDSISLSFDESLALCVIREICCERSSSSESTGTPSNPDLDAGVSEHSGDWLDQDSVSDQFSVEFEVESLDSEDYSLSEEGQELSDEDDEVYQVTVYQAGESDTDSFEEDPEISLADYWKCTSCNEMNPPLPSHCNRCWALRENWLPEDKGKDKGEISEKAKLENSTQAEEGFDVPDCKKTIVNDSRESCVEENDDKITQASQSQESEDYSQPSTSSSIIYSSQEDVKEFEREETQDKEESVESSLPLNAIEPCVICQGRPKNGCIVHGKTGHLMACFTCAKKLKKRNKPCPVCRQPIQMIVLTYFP

Compound | inhibition
Oc1ccc(Br)cc1/C=N/Nc1ccccn1 | 84.7% (active)
CC(=O)Nc1ccc(NC(=O)C(NS(=O)(=O)c2ccc3c(c2)OCCO3)C(C)C)cc1 (centres undefined) | 1.24% (inactive)
Cc1[nH]nc(-c2ccc(OCc3cnn(-c4ccccc4)c3)cc2O)c1Oc1ccc(Cl)cc1 | 68.4% (active)
COc1cc2c(cc1OC)CN(C(=O)c1cc(=O)c3ccccc3o1)CC2 | 49.8% (inactive)
CCCC1C(=O)N2C(N(C)C)=Nc3ccc(C)cc3N2C1=O (centres undefined) | 15.1% (inactive)
Cc1cc(C)n(-c2ccc(NC(=O)C3CCCCN3C(=O)c3cccs3)cc2)n1 (centres undefined) | 12% (inactive)
CCN(CC)CCn1cnc2c1c(=O)[nH]c(=O)n2Cc1ccccc1 | 14.5% (inactive)
CCOc1ccc(/C=N/NC(N)=S)cc1 | 10.2% (inactive)
Cc1ccccc1C(CC(=O)c1cccs1)C(C#N)C#N (centres undefined) | 75.4% (active)
CCNC(=O)N(CC)C[C@H]1N[C@@](CC)(C(=O)OC)[C@H]2C(=O)N(Cc3ccccc3)C(=O)[C@@H]12 | 13.8% (inactive)
O=C(CN1CCN(c2ccc(F)cc2)CC1)Nc1ccccc1 | 0.1% (inactive)
CCn1c(CC(=O)Nc2ccccc2C)nnc1SCC(=O)NC1=NCCS1 | 6.16% (inactive)
CSCCC(NS(=O)(=O)c1ccccc1F)C(=O)N1CC=C(c2ccccc2)CC1 (centres undefined) | -11.8% (inactive)
CN(C)CCCn1c(=O)n(Cc2ccccc2)c(=O)c2c3c(sc21)CCCCC3 | 61.8% (active)
Cc1ccoc1C(=O)Nc1cccc(Oc2ccccc2)c1 | -66.5% (inactive)
O=C(Cc1ccccc1)N1N=C(c2ccncc2)CC1(O)C(F)(F)F (centres undefined) | 13.3% (inactive)
COc1cccc(OCCOc2cccc(/C=N/n3cnnc3)c2)c1 | -7.51% (inactive)
COC(=O)Cc1ccc(OCC(=O)NC2CCCC2)cc1 | 8.06% (inactive)
COc1ccc(S(=O)(=O)N2CCOCC2)cc1NC(=O)c1ccc(OCC(C)C)c(OC)c1 | 38.4% (inactive)
COc1cc(C(CCN2CCN(c3ccccc3)CC2)c2c(OC)cc(OC)c3ccc(=O)oc23)cc(OC)c1OC (centres undefined) | 15.2% (inactive)

Compound | inhibition
COc1ccc(C2CC(c3ccccc3)=NN2C(=O)c2ccc(Cl)c([N+](=O)[O-])c2)cc1 (centres undefined) | 88.8% (active)
COc1cccc(CC(=O)OCC(=O)NCc2ccc3c(c2)OCO3)c1 | 1.87% (inactive)
CCN(CC)CCn1cnc2c1c(=O)n(CCOC(=O)c1cc(OC)c(OC)c(OC)c1)c(=O)n2C | 11.6% (inactive)
COc1ccc(C(C(=O)NC2CCCCC2)N(C(=O)CCl)c2ccccc2Cl)cc1 (centres undefined) | 92% (active)
CCOC(=O)c1ccc(NC(=O)c2c(NCc3ccccc3)[nH]c(=O)[nH]c2=O)cc1 | 73.2% (active)
Cc1ccc(NC(=S)NC(=O)c2ccc(-c3ccccc3)cc2)cc1 | 12.8% (inactive)
Cc1cc(-c2csc(N)n2)c(C)n1-c1ccccc1 | 9.07% (inactive)
S=c1[nH]nc(-c2ccc(Cl)cc2)n1CC1CCCO1 (centres undefined) | -1.54% (inactive)
CCc1ccc(NC(=O)c2ccc(Cn3cc([N+](=O)[O-])cn3)cc2)cc1 | 7.69% (inactive)
COc1ccc(S(=O)(=O)N2CCOCC2)c(C)c1C | 4.93% (inactive)
Nc1nonc1-c1nc2ccccc2n1Cc1ccc(F)cc1 | 53.7% (active)
Cc1csc2ncc(C(=O)N(Cc3ccccc3)c3ccccn3)c(=O)n12 | 0.705% (inactive)
COc1ccccc1N1CCN(c2ccc([N+](=O)[O-])nc2)CC1 | 16.1% (inactive)
CN(C(=O)c1cccc(NC(=O)Cc2cccc([N+](=O)[O-])c2)c1)C1CCCCC1 | 18.4% (inactive)
COCCCNC(=O)/C=C/c1ccc(OCc2c(F)cccc2Cl)cc1 | -0.73% (inactive)
Cc1ccc(-n2nc3c(=O)n(C(C)C(=O)NCc4ccc5c(c4)OCO5)nc(C)c3c2C)cc1 (centres undefined) | 32.4% (inactive)
COC(=O)c1cc(OCC(=O)NC2CCCc3ccccc32)cc(C(=O)OC)c1 (centres undefined) | 1.41% (inactive)
CCOC(=O)c1c(-c2ccc(C)cc2)csc1/N=C(\C)C1=C(O)c2ccccc2C1=O | 63.4% (active)
O=C(Cc1ccccc1)Nc1cccc(NC(=O)c2ccccc2)c1 | 4.35% (inactive)
CC(C)CCSc1ncnc2c1oc1nc3c(cc12)COC(C)(C)C3 | -3.42% (inactive)

Compound | inhibition
CCc1ccccc1NC(=O)c1ccc2snnc2c1 | 25.3% (inactive)
CCC12CN3CC(CC)(CN(C1)C31C(=O)N(C)c3ccc(C)cc31)C2=O (centres undefined) | 5.2% (inactive)
CCN(CCCNC(=O)CSc1cc(=O)n(C)c2cc(Cl)ccc12)Cc1ccccc1 | 54.7% (active)
O=C(NCCCN1CCOCC1)c1cnn2c(-c3ccccc3)cc(-c3ccccc3)nc12 | 37.7% (inactive)
Cc1nnc2n1N=C(c1ccccc1)CS2 | 17.5% (inactive)
CC1C(=O)C(C)C(c2ccc(O)cc2)NC1c1ccc(O)cc1 (centres undefined) | -1.09% (inactive)
CSc1ccc(NC(=O)N2CC(C)OC(C)C2)cc1 (centres undefined) | 15% (inactive)
O=C(Nc1ccc2sc3ccccc3c(=O)c2c1)c1ccccc1Cl | -48% (inactive)
CCCCN(CC)CCCNC(=O)c1ccc(CSc2nc3ccncc3[nH]2)cc1 | 6.18% (inactive)
COc1ccc(/C=C/C(=O)c2ccc(NS(=O)(=O)c3ccc(C)cc3)cc2)cc1O | 65.1% (active)
O=C(Nc1cccc2cccnc12)c1cccc(Cl)c1 | -3.29% (inactive)
C[C@@H](C(=O)N1CCNCC1)n1cc(CCC(=O)O)nn1 | 3.92% (inactive)
CCOc1ccc(S(=O)(=O)Nc2cccc(C(=O)NCC3(N4CCCCC4)CCCCC3)c2)cc1 | 66.6% (active)
Cc1cc(C)n2nc(C(=O)OCC(=O)N(CCC#N)c3ccc(F)cc3)nc2n1 | 11.4% (inactive)
Cc1cc(-c2ccc(S(=O)(=O)N3CCc4ccccc4C3)s2)on1 | -2.71% (inactive)
Cc1cccc(N(CC(=O)N=Nc2c(O)[nH]c3ccccc23)S(C)(=O)=O)c1C | -22.1% (inactive)
O=C1NCCn2nc3ccccc3c21 | 16.4% (inactive)
O=C(O)CCCCCNc1ncnc2ccc(Br)cc12 | -1.34% (inactive)
Cc1ccc2nc3c(cc(C(=O)NCCc4ccccc4)c(=N)n3CC3CCCO3)c(=O)n2c1 (centres undefined) | 27.8% (inactive)

Source: PubChem BioAssay AID485346 (Sanford-Burnham Center for Chemical Genomics, 2010)
